# System: Plasmodium berghei ANKA liver stage in HepG2-A16-CD81
# Assay: % inhibition of liver stage parasite viability (luciferase); higher = more inhibition
# Details: 5 µM; 48 h
# Protocol: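 Single-concentration screen of the MMV Pandemic Response Box. P. falciparum NF54 asexual blood stages: pLDH assay, 72 h at 37 °C, 2 and 20 µM, n=2. Stage IV/V gametocytes (NF54): luciferase reporter (NF54-Pfs16-GFP-Luc, 48 h), ATP bioluminescence (24 h) and PrestoBlue (48 h) at 1 and 5 µM, n=1. P. berghei liver stage (luciferase in HepG2-A16-CD81, 48 h post infection) at 5 µM, n=4. All normalised to DMSO and kill controls as % inhibition.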
row,SMILES,% inhibition of liver stage parasite viability [%]
1,O=C(NCc1ncc(C(F)(F)F)cc1Cl)c1c(Cl)cccc1Cl,34.7
2,COc1ccc(SC(=O)N[C@H](CCC(=O)O)C(=O)O)cc1,19.9
3,CNCC(=O)OCc1cccnc1N(C)C(=O)OC(C)[n+]1cnn(C[C@](O)(c2cc(F)ccc2F)[C@@H](C)c2nc(-c3ccc(C#N)cc3)cs2)c1 (stereo not given in full),29.6
4,Cc1c[nH]c(=O)nc1NCc1ccccc1,18.3
5,CCCCN1C[C@H](O)[C@@H](O)[C@H](O)[C@H]1CO,10.9
6,CC(=N)N1CC[C@H](SC2=C(C(=O)O)N3C(=O)[C@@H]([C@@H](C)O)[C@H]3C2)C1,5.53
7,Clc1cc(Cl)c2c(c1)CCc1ccccc1C2n1ccnc1 (stereo not given),53.2
8,Nc1nc(F)nc2c1ncn2[C@H]1O[C@@H](CO)[C@H](O)[C@@H]1O,76
9,C(=C\c1nc2ccccc2[nH]1)/c1ccc2c(c1)OCO2,-23.6
10,O=C(NCc1ccccc1Cl)c1cnc2ccccc2n1,12.6
11,CN1c2ccc(Cl)cc2N(c2ccccc2)C(=O)c2cn(Cc3ccc(CN4CCOCC4)cc3)nc21,38.6
12,O=C(O)c1ccccc1Sc1ncnc2sc3c(c12)CCC3,-30.6
13,CCN(CC)S(=O)(=O)c1ccc(Cl)c(C(=O)Nc2sc3c(c2C#N)CCCC3)c1,69.2
14,Cc1ncc([N+](=O)[O-])n1CC(O)CN1CCOCC1 (stereo not given),25.3
15,COc1ccc(CNC(=O)C2CCN([C@H](C)c3cccc4ccccc34)CC2)cc1,19.6
16,COc1nc2ccc(Br)cc2cc1[C@@H](c1ccccc1)[C@@](O)(CCN(C)C)c1cccc2ccccc12,31.1
17,CC(C)Nc1ncnc2c1cnn2-c1ccc(Cl)cc1,43.2
18,O=S(=O)(NCB(O)O)c1cc2c(Cl)ccc(Cl)c2s1,-37.4
19,O=C(Nc1ccc(-c2ccccc2)cc1)C1=C(O)C(Cc2ccccc2)OC1=O (stereo not given),44.3
20,CCc1cc(CCC(=O)Nc2ccccc2O)c(=O)[nH]c1C,17.8

row,SMILES,% inhibition of liver stage parasite viability [%]
1,Nc1nc(=O)c(Br)c(-c2cccc(Cl)c2)[nH]1,-7.9
2,O=C(N[C@H](Cc1cccc2ccccc12)C(=O)NCCc1c[nH]cn1)C1Cc2ccccc2C1,21.8
3,Cc1ccn2c(C(=O)NCc3ccccc3)c(C)nc2c1,20.4
4,Cc1nc(N(C)C(=O)Cc2ccc(-c3ccccn3)cc2)sc1S(N)(=O)=O,24.8
5,O=C(Nc1ccccc1C(=O)O)c1cccc(Oc2ccccc2)c1,-3.28
6,CCNC(=O)Nc1cc(-c2ccccc2)c(-c2cncc(C(=O)O)c2)cn1,41.3
7,CCOc1ccc(C(=O)NCCc2ccccc2)cc1,-19.9
8,CC(C)CCN1C(=O)C(C2=NS(=O)(=O)c3cc(NS(C)(=O)=O)ccc3N2)=C(O)[C@@H]2[C@H]3CC[C@H](C3)[C@@H]21,47.3
9,C[C@H](c1cccc2ccccc12)N(C)Cc1ccccc1,19.1
10,C[C@@H]1O[C@@H]1P(=O)(O)O,-6.92
11,CN(C(=O)C1(c2ccc(Cl)cc2)CCC1)c1ccccc1,3.18
12,CCCCCCC1c2ccc(O)cc2Oc2cc(O)ccc21,42.4
13,CC(C)N(c1cc(-c2ccccc2)sc1C(=O)O)C(=O)[C@H]1CC[C@H](C)CC1,20.5
14,CCOCc1nc2c(N)nc3ccccc3c2n1CC(C)(C)O,18.3
15,N#CCN1C(=O)COc2cc(F)c(N3C(=O)c4ccccc4C3=O)cc21,14.6
16,Cc1ccc(N2CCC(CCOc3ccc(S(C)(=O)=O)cc3)CC2)nn1,17.8
17,COC(=O)Nc1nc2c(C)cccc2[nH]1,3.06
18,CC(Cc1ccccc1)C(=O)Nc1ccc(Cl)cc1C(=O)O (stereo not given),8.73
19,O=C(NNC(=S)Nc1ccc(Cl)cc1)c1ccncc1,5.18
20,C[C@H](NC(CC(=O)c1ccccc1C(F)(F)F)C(=O)O)c1ccccc1 (stereo not given in full),36.5

# Reference: the supplement of paper PMC7801607
